Compound activity (PubChem)
IL2 activator = activates IL-2 in a cell-based reporter assay. IL-2 activation reporter assay, cell-based qHTS; stimulated with anti-CD3/CD4/CD28 beads; in transgenic mouse T cells. activation, % (series mostly up to about 46 µM). actives 0.065% (n = 360,000); in the data active = activation above about 50%; inconclusive = mostly about 30% to 49%; note: 0% is about no effect
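First, unstimulated transgenic mouse T cells were exposed to compound for 60 min. Next, anti-CD3/anti-CD4-coated beads with anti-CD28 were added. Finally, after 18 h at 37 degrees C, EGFP and DsRed were imaged.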
Nrf2 inh = Nrf2 pathway inhibition. A549 ARE-Fluc reporter, luciferase luminescence, 18-24 h. Potency, µM (top dose mostly 46 µM), without a hit: at the highest dose activity change, negative = inhibition, actives largely listed as inhibitors. actives 2.1% (n = 360,000). AID 504444; note: potency is the fitted concentration of half-maximal effect; % is set by controls: 0 for no effect and ±100 for the full control effect; nearly all actives have a fitted effect of over 60% in size
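Quantitative HTS in A549 cells stably bearing an antioxidant response element-firefly luciferase construct. Inhibition of Nrf2-driven transcription was scored by luminescence after 18-24 h of compound exposure at 37 °C.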
p53 reactivation = mutant p53 re-activation in reporter cells; H1299 p53-A138V BP100-luciferase reporter, luminescence, 24 h; Potency, µM (doses to about 92.2 µM), for inactives: at the highest dose activity change, positive = activation, actives largely listed as activators; actives 0.063% (n = 320,000); AID 504706; note: potency is the fitted concentration of half-maximal effect; % of control where 0% means no effect; nearly all actives have a fitted effect of over 45% in size
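H1299 (p53-null), stable ts p53-A138V + BP100-Luc; 1000 cells/well, Opti-MEM/10% FBS; cpd 4 pt, 1:5; 24 h, 37 deg C, 5% CO2; detection reagent 10 min RT; luminescence.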
Nrf2 ARE act = activators of Nrf2 (ARE) signaling | actives 0.31% (n = 410,000) | AREc32 ARE-luciferase reporter (MCF7-derived line), luminescence, 24 h | AID 624171 | Potency, µM (top dose mostly 46.1 µM), without a hit: top-dose activation, actives largely listed as activators; note: potency is the fitted concentration of half-maximal effect; % of control where 0% means no effect; nearly all actives have a fitted effect of over 65% in size
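Quantitative high-throughput format: AREc32 reporter cells, 1000 per well, received compound by pin transfer and were incubated 24 hr at 37 deg C, 5% CO2, before Steady-Glo luminescence detection.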
A549 viability = kills or reduces viability of A549 cells in Nrf2 counter-screen; A549 ARE-Fluc cells, CellTiter-Fluor viability, 18-24 h; Potency, µM (top dose mostly 46 µM), inactives show at the highest dose activity change, negative = cytotoxicity, usual class: inhibitors; actives 0.16% (n = 390,000); AID 504648; note: potency is the fitted concentration of half-maximal effect; % is set by controls: 0 for no effect and ±100 for the full control effect
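A549 ARE-Fluc cells in 5% FBS OPTI-MEM, 5000 cells/well, rested 2 h then exposed to compounds in concentration-response for 18-24 h at 37 °C. Viability by CellTiter-Fluor fluorescence (Ex 405/Em 525) after 30 min; luciferase luminescence (BugLite, 15 min, RT) read afterwards.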
BRCA1 expr act = increases BRCA1 expression. MCF7-BRCA1-FFLuc reporter, luminescence, 48 h; response scale: scaled: vehicle 0%, 10 µM genistein 100%. Potency, µM (top dose mostly 46.1 µM), for the others: at the top dose activation, usual class: activators. actives 1.1% (n = 380,000). AID 624202; note: potency is the fitted concentration of half-maximal effect; nearly all actives have a fitted effect of over 80% in size
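First, MCF7-BRCA1-FFLuc cells (2000/well) attach for 2 h; next, compounds are pin-added and incubated 48 h at 37 °C; finally, luciferase reagent is added and luminescence read after 15 min.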
* marks the source's active call; other numbers are inactive results; ? = inconclusive; nt = no result given. Sampled rows, rich in hits. Any-hit rate of the full collection: about 3.2%. Unless noted, calls come from the whole dose curve; as a rule, active = well fitted curve in the direction sought with a large enough effect; inconclusive = small, poorly fitted or top-dose-only effect, or another doubt; inactive = no such curve, though single readings can be large; an effect the other way counts as inactive or inconclusive.

SMILES	IL2 activator	Nrf2 inh	p53 reactivation	Nrf2 ARE act	A549 viability	BRCA1 expr act
Cc1cc(Nc2cc(Cl)ccc2C)n2nc(Cc3ccccc3)nc2n1	nt	?	nt	-1%	5%	8%
Cc1ccc(C(=O)OCC(=O)NC(=O)c2cccn2C)cc1[N+](=O)[O-]	6	-9%	-3%	0%	-1%	3%
CC#CCN1c2ccccc2[C@]23C[C@@H](C(=O)OC)N(C(=O)c4cc(C)oc4C)C2=NC(C(=O)OC)=C(C(=O)OC)[C@H]13	0	16µM*	-6%	0%	-15%	-24%
Cc1cc(NC(=O)/C=C/c2ccccc2)no1	-3	?	?	4%	1%	?
O=C(c1cc(COc2ccc(F)cc2F)on1)N1CCSCC1	-1	?	6%	4%	-4%	7.9µM*
COC1C=COC2(C)Oc3c(C)c(O)c4c(O)c(c(CN5CCN(C)CC5)c(O)c4c3C2=O)NC(=O)C(C)=CC=CC(C)C(O)C(C)C(O)C(C)C(OC(C)=O)C1C (stereo unspecified)	-2	-9%	nt	-1%	-16%	-25%
CCCCn1c(=O)[nH]c2nc3cc(N)ccc3nc2c1=O	4	4%	?	0%	-1%	?
Cc1nn(C)c(C)c1S(=O)(=O)N(CC(=O)Nc1ccc(F)cc1F)c1ccc(C(C)C)cc1	nt	-3%	nt	5%	-4%	nt
Cc1ccc(CC(=O)N/N=C/c2ccc3c(c2)OCO3)cc1	-2	17%	4%	3%	-1%	8.9µM*
CCN(Cc1ccccc1)c1ccc(/C=C/c2nccc3ccccc23)cc1	nt	nt	nt	nt	nt	-14%
C=C1C=C(C)n2ncc(C(=O)Nc3ccc(F)cc3F)c2N1	nt	nt	nt	nt	nt	-11%
CCN(Cc1ccccc1)c1ccc(/C=C(\C#N)c2ccccn2)cc1	1	?	?	3%	-18%	5µM*
COc1ccc(C(CC(=O)Nc2ccc(OC)c(OC)c2)N2Cc3ccccc3C2=O)cc1 (stereo unspecified)	nt	nt	nt	5%	1%	nt
O=C(NCc1cccnc1)c1ccc(S(=O)(=O)N2CCCCCC2)cc1	2	-28%	-3%	0%	3%	-16%
CCOC(=O)/C(C#N)=C/Nc1ccccc1OC	-3	?	?	4%	-1%	2.2µM*
CC(C)(C)c1ccc(/C=C/C(=O)N2CCCCC2)cc1	1	?	18%	4%	?	7.1µM*
CCC(C(=O)Nc1cccc(C#N)c1)n1c(=O)c(-c2ccccc2NC(C)=O)nc2ccccc21 (stereo unspecified)	nt	16%	nt	1%	0%	nt
O=S(=O)(NCCCCNS(=O)(=O)c1cccc2cccnc12)c1cccc2cccnc12	nt	nt	nt	nt	nt	5%
Cc1ccc(NS(=O)(=O)c2cccc(Cl)c2)cc1C	nt	-13%	nt	nt	11%	nt
CN(C)c1cccc(C(=O)N/N=C/c2ccsc2)c1	-2	?	?	0%	-7%	10µM*
Cc1nc(-c2ccc(S(=O)(=O)Nc3ccc(S(N)(=O)=O)cc3)cc2)co1	-2	-30%	6%	0%	-2%	13%
CC(=O)c1ccc2c(c1)Cc1cc(C(C)=O)ccc1-2	5	?	?	3%	11%	2µM*
Cc1cc(C(=O)COC(=O)Cc2c(F)cccc2Cl)c(C)n1C	-3	nt	nt	2%	nt	5µM*
CCOc1ccc(Nc2c(S(=O)(=O)c3ccc(Cl)cc3)cnc3ccc(OCC)cc23)cc1	nt	?	nt	6%	-16%	nt
COc1ccc(CNC(=O)C[C@H]2C[C@H](C(=O)N3CCOCC3)[C@@]3(CCC4CCCC4)c4[nH]c5cc(-c6ccco6)ccc5c4CCN3C2=O)cc1OC	1	23µM*	7%	2%	-29%	-56%
SMILES	IL2 activator	Nrf2 inh	p53 reactivation	Nrf2 ARE act	A549 viability	BRCA1 expr act
O=C(NCc1ccccc1)c1ccc(-c2ccccc2F)o1	-3	?	?	2%	-1%	11µM*
Cc1cc(Br)c2c(c1)/C(=C/C(=O)c1cccs1)C(=O)N2	3	-7%	-8%	23%	1%	-94%
Cc1cc(C)c2nc(N3CCC(C(=O)NCc4ccccn4)CC3)sc2c1	-3	?	2%	6%	11%	4µM*
O=C(N/N=C1\CCCCc2ccccc21)c1ccccn1	2	?	14%	4%	-12%	13µM*
Cc1ccc2cc3cc(C(=O)N4CCN(c5ccccc5)CC4)oc3nc2c1	nt	nt	nt	2%	?	nt
O=C(Cn1c(-c2cccs2)cc2cc(Cl)ccc21)N1CCN(c2ccccc2F)CC1	nt	30%	nt	1%	-11%	nt
CCOC(=O)c1cccc(NC(=O)COc2ccc([N+](=O)[O-])cc2)c1	5	26µM*	-6%	0%	-10%	2%
COCCNC(=O)c1ccc2c3n(nc2c1)-c1ccc(Cl)cc1CO3	0	20%	6%	5%	2%	?
CN(c1ccccc1)S(=O)(=O)c1cccc(NC(=O)CSc2nncs2)c1	-3	21µM*	14%	3%	-8%	-41%
CCOc1cccc(-c2cnc3cccnn23)c1	-1	nt	nt	0%	nt	8.9µM*
O=C(CSc1ccccc1)Nc1ccc(N2CCOCC2)c(F)c1	2	?	29%	0%	10%	7.9µM*
O=C(c1ccco1)N1CCCC(Nc2ccc3c(c2)OCCO3)C1 (stereo unspecified)	0	22%	?	6%	0%	8.9µM*
N#Cc1c(NC(=O)CSc2nc(N)cc(=O)[nH]2)sc2c1CCCCCC2	0	7.3µM*	3%	0%	-5%	-66%
O=C(Nc1nc2ccccc2n1Cc1ccccc1)c1ccco1	-1	16µM*	-5%	0%	-14%	-66%
S=C(c1ccc(-c2ccc(Cl)cc2Cl)o1)N1CCCCC1	-1	?	?	3%	-10%	7.9µM*
Cc1ccc(C)c(N2CCN(c3cnn(-c4nc5ccccc5s4)c(=O)c3Cl)CC2)c1	0	?	nt	11%	-1%	?
C=CCSc1nnc(-c2cccc3ccccc23)o1	-1	-13%	10%	4%	3%	16%
CCc1cc2c(s1)c1cnn(Cc3ccccc3F)c(=O)c1n2C	nt	?	nt	nt	9%	nt
Cc1cc(C)c(C#N)c(SCC(=O)c2ccccc2)n1	0	21%	1%	2.8µM*	8%	-24%
